The full ranking holds about 33,000 sequences; the median of “E-score (-0.5 to 0.5)” is about -8e-05, and the highest 2% start at about 0.23. Shown is part of a subset that was picked to be rich in the highest values.
target: T1, Nrg2 (UniProt P38082); assay: PBM E-score (8-mer binding enrichment) (E-score (-0.5 to 0.5)); higher = stronger / more preferred TF binding; conditions: protein concentration: 100 nM; construct: GST-full length
T1 sequence: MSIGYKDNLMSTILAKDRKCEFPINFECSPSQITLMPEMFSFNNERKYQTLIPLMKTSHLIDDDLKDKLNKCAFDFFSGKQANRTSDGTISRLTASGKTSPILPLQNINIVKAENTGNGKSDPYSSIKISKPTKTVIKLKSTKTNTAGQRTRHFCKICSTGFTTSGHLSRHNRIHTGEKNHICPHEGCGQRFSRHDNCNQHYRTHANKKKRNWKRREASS
Procedure: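 Universal 'all 10-mer' protein binding microarrays (Agilent AMADID 015681) probed with GST-tagged S. cerevisiae TFs (full-length or DBD) made by in vitro transcription/translation (PURExpress), about 100-200 nM. Bound TF was detected with fluorescent anti-GST. Each ungapped 8-mer (which stands for itself and its reverse complement) is scored by the PBM enrichment score (E-score), a modified Wilcoxon-Mann-Whitney statistic from -0.5 to +0.5, computed with the Universal PBM Analysis Suite. Scale: above 0.35 generally sequence-specific binding.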

Sequence | PBM E-score
CGGAACAC | 0.264
CGCGAAAG | 0.122
AAGTGCGG | 0.133
TAGTTTCA | 0.258
AACTTATT | 0.256
ATATGATG | 0.0173
ACTTAGCT | -0.202
ACAGCTCC | -0.0601
AGGACCCG | 0.0935
CATTTGAA | 0.0105
CTTGAAGC | -0.0505
AAAGATAG | -0.188
AACCCGCG | 0.267
AAAAGTAG | 0.0358
ATAATTAC | 0.176
CGCGGGCC | 0.176
CGCCCCAA | 0.261
AATTTCAA | -0.0693
GATCTCAA | 0.115
ACACAGGC | 0.0691
AAGGGTCC | 0.439
AGGACCCA | -0.179
ATTGAACG | -0.0983
CTGCTCGA | 0.073
CGTAATAG | -0.00104

Sequence | PBM E-score
ATTAACCG | 0.107
GATATCGA | 0.0243
AAAGTTGG | 0.132
AGCATCGC | -0.0887
CATACCAC | -0.0447
ACACAGGA | -0.0296
ACCAGCAA | 0.245
GCCGCGCC | -0.0901
GCCGAGGC | 0.177
ATGCCCAT | -0.093
AGTCAGGA | 0.0134
CCAACCCA | -0.242
CAAATAGA | 0.296
ACCCCTGC | 0.066
ACAGCTTC | -0.102
CCCTGAAG | 0.208
AGTGCAAT | 0.0654
ATGCTCGG | 0.117
ACCCCATG | 0.217
CAAACAGC | 0.00877
ATAAAAAG | 0.257
CGATATTC | 0.153
GAACAGAA | 0.0366
TATACAAA | 0.148
CGCGCTGA | 0.0409

Sequence | PBM E-score
AACACGAC | 0.0492
AACTCAAG | -0.0395
AACCTGAA | -0.178
CATGGTTC | 0.0101
CTTATGGC | -0.0261
AAGGTCCA | 0.073
GAGGTCCA | -0.0725
GATCCAAC | -0.0228
GTTTGTGA | -0.00935
CCGACAGA | 0.141
TCCAGCAA | -0.151
AAATAATT | 0.243
CATCTGTC | -0.0868
CATACTAG | 0.248
AACGATGA | 0.0545
CAGAGCTG | -0.0821
CGAAGACC | 0.0649
ACCAAGTC | 0.111
AATTGCTC | -0.145
CAAAACCC | 0.222
GATCCAGA | 0.187
CTGCTTTC | 0.104
ATCGCGAA | 0.268
TATTAATA | 0.152
GCGAAACA | 0.0688

Sequence | PBM E-score
AGTATGAC | 0.0675
AAAACCAT | 0.137
GAATATCA | 0.0654
GCAAGATA | 0.229
ACTGCTCT | 0.00123
AACAGATG | -0.0815
TGTTATAA | 0.163
CGGAACCA | 0.294
AAGATAGC | 0.0443
ACTATATC | 0.182
AGTATATC | 0.107
GTGCATCA | 0.129
ATACCTTC | -0.0248
ATACGCAG | -0.235
ACGTCTTG | -0.0332
AATTAGTA | 0.23
ATAAATAC | 0.283
CTGGAATA | 0.193
AGTAATAC | -0.0266
AAAGGGCG | 0.0812
CATGCAAG | 0.088
ATCGAAGA | 0.193
ACTTAGGG | 0.0512
CGGGGGAC | -0.242
ACGAAACA | 0.0539

Sequence | PBM E-score
ATATTAAA | 0.29
CATTTCCA | 0.237
AACTTTGT | 0.251
GAAAGAAA | 0.281
AACGCGAG | 0.092
CAGGGTCA | 0.0802
CACGCGGG | -0.0425
GGACAATA | 0.239
AGGACAGA | 0.0623
GGATACAC | -0.0641
CGCAGAAA | 0.0592
AGGCAAGG | -0.259
AAGCAGTC | -0.135
CACCGCGC | -0.0311
AAGCGCTA | 0.0465
CGTACTTA | 0.115
CGCATGCA | 0.246
AGTTAAGA | 0.0745
ATGCGCGA | 0.00379
GCGACCAA | 0.248
AAATCCAT | 0.266
ACCTGCAG | -0.0488
CGATATTA | 0.23
CCCAGACG | -0.0304
ATATAGTC | 0.196

Sequence | PBM E-score
TATTAAAA | 0.262
ATATACTA | 0.307
AAACCCTG | 0.318
AACAATCG | -0.0412
ACTCGCGC | 0.0455
AGCGCGTC | -0.0322
TTATATAA | 0.192
AAAACTAT | 0.0045
AGATGGCA | 0.0923
CAAGAGAA | 0.232
TACACCTA | 0.0327
GATTCGAC | 0.141
CCCTCGAG | 0.143
AGGGTACA | 0.181
CAAGACCG | -0.00525
ATTGATTG | 0.142
ATAAGAAT | 0.135
ATAGGACA | -0.118
ATATATGG | 0.23
ACCGCCAC | -0.117
ATCGAGCG | 0.229
ATTTCCAG | 0.0415
GGAGAGGA | -0.215
AACTTTGG | -0.0393
CCACTACA | 0.045

Sequence | PBM E-score
AATTGTGA | 0.116
ACGCGAAA | 0.242
ACAACGCG | 0.12
GCAGCATA | 0.0385
CAGGGTAA | 0.215
AGCTAGCG | 0.00875
ATCTGCGC | 0.0656
GAACAAAC | 0.323
GAAAGGCA | -0.0231
ATGCGCAT | 0.368
CACAAAAA | 0.131
TCATTAAA | 0.35
AAGAGGTA | 0.0504
GTATATTA | 0.107
CTATGATA | 0.0584
AACATCGG | -0.137
CATCTAAC | -0.152
AATAAAGG | -0.0433
CCAATACG | -0.165
TATCTCAA | 0.267
GCGCGGGA | 0.0263
CCACGGAA | 0.00928

— the supplement of paper PMC3334620
